HP1b chromo inh: inhibitors of HP1-beta chromodomain binding to methylated histone tails; P83916; AlphaScreen HP1-beta / biotin-H3K9me3 peptide binding; Potency, µM (highest dose often 114 µM), for inactives: top-dose activity change, negative = inhibition, hits mostly inhibitors; 0.56% of 390,000 active; AID 540317; further: potency means the concentration at half of the fitted maximal effect; nearly all actives have a fitted effect of over 70% in size
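HP1-beta protein (50 nM final) preincubated 30 min at room temperature with biotinylated H3(1-18)K9me3 peptide (50 nM) in PBS pH 7.4, 0.01% Tween-20, then compound added for 30 min. AlphaScreen streptavidin donor/nickel chelate acceptor beads (10 ug/mL final), 30 min dark, luminescence read.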
BAZ2B block: BAZ2B (human) inhibition; Q9UIF8; AlphaScreen BAZ2B-H3K14Ac peptide displacement; Potency, µM (highest dose often 114 µM), without a hit: at the highest dose activity change, negative = inhibition, usual class: inhibitors; 4.4% of 360,000 active; AID 504333; further: potency means the concentration at half of the fitted maximal effect; on the % scale 0 is the no-effect control and ±100 the full control effect; nearly all actives have a fitted effect of over 60% in size
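Compounds, titrated to a top concentration of 110 uM, were incubated 30 min at room temperature with preformed BAZ2B/acetyl-K14 H3 peptide complex (50 nM each). Proximity signal was measured by AlphaScreen after 20 min with beads.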
PLK1 PBD inh: blocks phosphopeptide binding to human PLK1 polo-box domain; P53350; Plk1 PBD binding of FITC phosphopeptide, fluorescence polarization; Potency, µM, for inactives: max response, negative = inhibition, hits mostly inhibitors; 2.8% of 360,000 active; AID 720504; further: potency means the concentration at half of the fitted maximal effect; series mostly up to about 57 µM; on the % scale 0 is the no-effect control and ±100 the full control effect; nearly all actives have a fitted effect of over 65% in size
JMJD2A Tudor: blocks the human JMJD2A Tudor domain | AlphaScreen JMJD2A-Tudor / H3K4me3 peptide binding | Potency, µM (doses to about 114 µM), for the others: top-dose activity change, negative = inhibition, actives largely listed as inhibitors | 4.4% of 390,000 active | O75164; further: potency means the concentration at half of the fitted maximal effect; on the % scale 0 is the no-effect control and ±100 the full control effect; nearly all actives have a fitted effect of over 50% in size
PI5P4K alpha inh: inhibitors of human PI5P4K alpha; PI5P4Kalpha enzyme, ADP-Glo luminescence, 60 min; active compounds read low; max response, %; 1.2% of 330,000 active; AID 652105; active means max response of -50% or lower; inconclusive means between -30% and -50%; inactive means -30% or higher; further: value at the top dose of about 77 µM; on the % scale 0 is the no-effect control and ±100 the full control effect
Target sequence (P48426 whole entry, looked up): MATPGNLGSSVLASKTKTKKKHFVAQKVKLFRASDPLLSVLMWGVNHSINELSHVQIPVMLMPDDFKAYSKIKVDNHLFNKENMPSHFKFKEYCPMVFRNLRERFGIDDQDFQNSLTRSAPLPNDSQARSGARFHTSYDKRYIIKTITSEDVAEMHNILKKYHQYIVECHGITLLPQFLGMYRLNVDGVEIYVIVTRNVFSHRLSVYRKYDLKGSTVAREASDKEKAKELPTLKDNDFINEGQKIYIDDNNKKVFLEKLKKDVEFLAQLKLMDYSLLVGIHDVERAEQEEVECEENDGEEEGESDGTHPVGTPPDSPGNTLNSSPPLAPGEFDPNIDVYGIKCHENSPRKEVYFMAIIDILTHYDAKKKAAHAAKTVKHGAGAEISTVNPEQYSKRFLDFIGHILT
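Human PI5P4Kalpha with substrate in 0.038 M HEPES pH 7.4, 0.28 mM EGTA, 0.1% CHAPS, 5% DMSO; reaction started with 5 microM ATP (final), 60 min at room temperature. ADP formed read by ADP-Glo luminescence.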
G9a block: blocks human histone lysine methyltransferase G9a. 8.8% of 350,000 active. Potency, µM (top dose mostly 102 µM), without a hit: top-dose activity, negative = inhibition, hits mostly inhibitors. G9a H3K9 monomethylation, AlphaScreen, 2 h. Q96KQ7; further: potency means the concentration at half of the fitted maximal effect; on the % scale 0 is the no-effect control and ±100 the full control effect; nearly all actives have a fitted effect of over 75% in size
Target sequence (Q96KQ7 913-1193 limits assumed): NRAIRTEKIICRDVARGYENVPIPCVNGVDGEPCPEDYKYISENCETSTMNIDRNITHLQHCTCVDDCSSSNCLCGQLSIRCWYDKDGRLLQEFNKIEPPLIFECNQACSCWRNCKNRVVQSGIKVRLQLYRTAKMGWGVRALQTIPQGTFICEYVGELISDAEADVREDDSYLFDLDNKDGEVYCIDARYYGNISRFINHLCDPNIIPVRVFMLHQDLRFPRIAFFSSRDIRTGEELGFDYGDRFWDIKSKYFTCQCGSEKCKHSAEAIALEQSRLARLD
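Step 1: enzyme (final 20 nM) with compound, 15 min RT. Step 2: substrate peptide 500 nM and SAM 20 uM, 2 h RT. Step 3: anti-H3K9me1 antibody and AlphaScreen beads, 10 min, then plate read.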
* hit, by the source's call; ? = inconclusive; . = no result given; [ ] = remark or other dose. Compounds with a hit are over-represented: about 12% of the library has one in this group of screens. Unless noted, the call rests on the fitted dose curve; in most records, active means well fitted curve in the direction sought with a large enough effect; inconclusive means small, poorly fitted or top-dose-only effect, or another doubt; inactive means no such curve, though single readings can be large; an effect the other way counts as inactive or inconclusive.

SMILES	HP1b chromo inh	BAZ2B block	PLK1 PBD inh	JMJD2A Tudor	PI5P4K alpha inh	G9a block
CSCCC(NC(=O)c1cc(C)oc1C)C(=O)O (stereo not drawn)	36%	3%	0%	6%	-4	32µM*
O=C(c1ccc2c(=O)n(Cc3ccco3)c(=S)[nH]c2c1)N1CCN(Cc2ccc3c(c2)OCO3)CC1	-10%	.	.	?	.	.
O=C(Cc1nc2ccccc2[nH]1)c1ccc(Cl)cc1	18%	-3%	-4%	-19%	-13	4%
Cc1nnc2ccc(-c3cccc(NS(=O)(=O)c4ccccc4[N+](=O)[O-])c3)nn12	28%	-34%	-6%	2%	-6	50µM*
CCc1ccc(N2CC(C(=O)N/N=C/c3ccccc3)CC2=O)cc1 (stereo not drawn)	-6%	.	27µM*	?	4	.
O=c1ccc2ccc(Oc3ccc(Cl)cc3[N+](=O)[O-])cc2o1	-21%	?	-1%	?	0	32µM*
CCCNC(=O)C[C@@H]1C[C@@H]2c3cc(NS(=O)(=O)c4ccc(OC)cc4)ccc3O[C@@H]2[C@@H](CO)O1	.	.	-20%	.	-6	.
Cn1c2c(c3ccccc31)CCN(CCCCN1CCN(c3ccccc3)CC1)C2=O	?	.	-7%	50µM*	12	.
CCOC(=O)c1ccc(N2C(=O)C3CC=CCC3C2=O)cc1 (stereo not drawn)	19%	-2%	-8%	-8%	.	-1%[59 µM]
O=C1C2C3C=CC(CC3)C2C(=O)N1/N=C/c1ccc(O)c(O)c1 (stereo not drawn)	?	?	-16%	-23%	?	?
COc1cc(/C=C/C(=O)Nc2cc(C(F)(F)F)ccc2Cl)cc(OC)c1OC	-1%	-2%	27µM*	0%[11.4 µM]	1	34%[12.7 µM]
CCC(=O)N1CCc2cc(S(=O)(=O)NCCC(=O)Nc3ccc(OC)c(OC)c3)ccc21	33%	.	.	2%	.	-4%[59 µM]
COc1cccc(S(=O)(=O)Nc2ccc(C(=O)NCc3ccco3)cc2)c1	21%	-3%	-3%	-28%	.	-24%[59 µM]
COC(=O)c1cc2sc(C)cc2n1Cc1nc(-c2cccc(Br)c2)oc1C	45%	3%	.	0%	.	2%[59 µM]
CC(C)OC(=O)c1c(-c2ccccc2)c(-c2ccccc2)nn(C)c1=O	32%	17%	.	-16%	.	?
CCn1c(NCc2ccc(N(C)C)cc2)nc2ccccc21	-11%	?	0%	?	.	20µM*
Oc1ccc(-c2csc(Nc3ccccn3)n2)cc1O	14µM*	40µM*	?	56µM*	?	11µM*
COc1ccc(OC)c(S(=O)(=O)Nc2cccc(-c3ccc(N4CCCCCC4)nn3)c2)c1	2%[57 µM]	-19%	-10%	-31%	2	21%
CCc1ccccc1NC(=O)CSc1ncccc1C(=O)O	36%	-7%	.	-14%	.	-11%[59 µM]
COc1ccc(NC(=O)NC(C)c2ccccc2)cc1 (stereo not drawn)	18%	-11%	-1%	-14%	6	16%
COc1cc(C2C(C(=O)c3ccc(C)o3)=C(O)C(=O)N2CCN2CCOCC2)ccc1OCCC(C)C (stereo not drawn)	16%	-28%	-7%	?	-4	32µM*
COc1cccc(/C=N/NC(=O)c2c(C)nc3ccc(Br)cn23)c1O	2%	7.9µM*	?	35µM*	4	-9%
CN1CCc2nc3sc(C(=O)NCc4ccccc4)c(N)c3cc2C1	24%	?	-19%	-13%	-17	11µM*
O=C(CNC(=O)c1ccncc1)OC(C(=O)Nc1cc(C(F)(F)F)ccc1Cl)c1ccccc1 (stereo not drawn)	.	.	.	-19%	.	.
Cc1n[nH]c(=O)c2c(NC(=O)CSc3ccccc3Cl)oc(C)c12	0%	13%	?	-18%	-15	32µM*
SMILES	HP1b chromo inh	BAZ2B block	PLK1 PBD inh	JMJD2A Tudor	PI5P4K alpha inh	G9a block
CCn1c(O)c(/C=C/C=C/C=Nc2ccccc2)sc1=S	?	?	?	?	-63*	14µM*
O=C(O)COCc1nc2ccccc2s1	59%	-25%	-2%	-2%	-2	50µM*
C[N+]1(C)CCC(=C2c3ccccc3CC(=O)c3sccc32)CC1	21%	7.1µM*	38µM*	-22%	.	6.3µM*
Cc1ccc(-c2ccc(/C=C3/NC(=O)NC3=O)o2)cc1[N+](=O)[O-]	15%	-30%	-6%	-32%	-10	?
COc1cccc2cc(C(=O)NCCc3c[nH]c4ccccc34)c(=O)oc12	?	-37%	12µM*	?	-28	?
NCCCC[C@@H](N)C(=O)O	.	.	.	.	.	28%[59 µM]
CCc1ccc(OCc2nc(-c3ccc(OC)c(OC)c3)no2)c(Br)c1	105%	78%[57.1 µM]	.	61%	.	114%[59 µM]
Cn1c(=O)oc2cc(S(=O)(=O)CCC(=O)Nc3ccccc3)ccc21	17%	-2%	-6%	-7%	8	41%
COc1ccc([N+](=O)[O-])cc1NC(=O)CCN1CCOCC1	12%	-18%	30µM*	-12%	-8	-6%
Cc1nccc(-c2cccc(N/N=C(\C#N)C(=O)c3ccccc3)c2)n1	-5%	-28%	-11%	?	-20	?
CC1CCCN(C(=O)C2CC(=O)N(c3ccc(Cl)cc3)C2)C1 (stereo not drawn)	-20%	-3%	-12%	-21%	-1	45µM*
CCOC(=O)C1CCN(C2=C(NS(=O)(=O)c3ccc(Br)cc3)C(=O)c3ccccc3C2=O)CC1	7.1µM*	5.6µM*	?	7.9µM*	-2	8.9µM*
CCN(CC)c1nc2ccccc2nc1C(=O)Nc1cc(OC)c(OC)c(OC)c1	12%	?	.	?	.	0%[59 µM]
CN(C)c1cccc(C(=O)NNC(=O)CN2C(=O)C3CC=CCC3C2=O)c1 (stereo not drawn)	-17%	.	-6%	-31%	-4	.
COc1ccc(C(C)(NC(C)=O)c2nc(/C=C/c3ccccc3)cs2)cc1 (stereo not drawn)	.	.	2%	.	-2	.
Cc1ccc(NC(=O)CSc2n[nH]c(-c3ccncc3)n2)cc1	33%	-22%	-1%	-9%	.	-47%[59 µM]
O=C(COC(=O)/C=C/c1cccc(C(F)(F)F)c1)NC1CCS(=O)(=O)C1 (stereo not drawn)	50%	-3%	-4%	-7%	-1	-10%[2.33 µM]
O=C1c2ccccc2CC1Sc1nnc(-c2ccccn2)o1 (stereo not drawn)	14%	11%	24µM*	-29%	-17	?
COc1cc(/C=C2\C(C)=C(C#N)c3nc(N)c(C#N)c(C)c32)ccc1OCC(=O)O	6%	56µM*	27µM*	-31%	-14	25µM*

Source: PubChem
